# Rows were chosen to be rich in hits. Some 6.9% of all compounds tested hit in one or more screens of this group.
# KB-V1 MDR tox: KB-V1 MDR subline cytotoxicity; Potency, µM (highest dose often 46.1 µM), most hits filed as cytotoxic; KB-V1 MDR cells viability, CellTiter-Glo, 72 h; AID 1347076; hit rate 3.4% among 400,000; also: nearly all actives have a fitted effect of over 60% in size
#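 KB-V1 MDR subline cells in DMEM (phenol-red free, 10% FBS) exposed to compounds in qHTS concentration series for 72 h at 37 degrees C. Viability read by CellTiter-Glo luminescence; concentration-effect curves fitted after normalization and correction.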
# SW480 rereplic: induces DNA re-replication in SW480 colon adenocarcinoma cells; SW480 DNA re-replication, Hoechst DNA content imaging, 48 h; Potency, µM (titrated, usually from 46.1 µM), hits mostly activators; hit rate 1.8% among 340,000; also: nearly all actives have a fitted effect of over 55% in size
#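 DNA re-replication was detected as more nuclei of elevated Hoechst intensity after 48 hr exposure to compound (23 nL pinned per well of 250 cells).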
# S-ASM inh: inhibitors of human secretory acid sphingomyelinase | hit rate 0.006% among 340,000 | Potency, µM (highest dose often 57.5 µM), most hits filed as inhibitors | AID 504937 | P17405 | placental ASM, HMU-PC fluorogenic substrate, 60 min
# Target sequence (P17405 47-631 limits assumed): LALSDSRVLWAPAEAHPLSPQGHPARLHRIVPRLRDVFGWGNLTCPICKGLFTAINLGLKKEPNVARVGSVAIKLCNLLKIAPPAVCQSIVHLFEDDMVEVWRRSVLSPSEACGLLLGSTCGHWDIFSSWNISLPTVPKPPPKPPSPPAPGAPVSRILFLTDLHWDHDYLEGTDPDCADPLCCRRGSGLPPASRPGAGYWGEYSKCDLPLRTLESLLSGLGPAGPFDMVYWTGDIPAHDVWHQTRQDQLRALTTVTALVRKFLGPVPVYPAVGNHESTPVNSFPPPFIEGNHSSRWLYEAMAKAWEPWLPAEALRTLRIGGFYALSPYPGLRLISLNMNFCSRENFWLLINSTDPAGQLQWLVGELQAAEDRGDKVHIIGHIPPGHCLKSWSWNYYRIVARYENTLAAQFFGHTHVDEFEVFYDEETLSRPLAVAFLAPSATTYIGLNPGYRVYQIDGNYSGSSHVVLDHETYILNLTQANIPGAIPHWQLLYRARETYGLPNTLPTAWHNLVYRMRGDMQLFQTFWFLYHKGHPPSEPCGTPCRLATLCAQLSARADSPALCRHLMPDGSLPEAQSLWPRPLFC
#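 Human placenta-derived ASM enzyme was preincubated with compound for 10 minutes at room temperature, then given fluorogenic substrate HMU-PC0 (9 uM final) for 60 minutes at 37 °C; a pH 10 stop preceded fluorescence reading at Ex 386/Em 447 nm.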
# MCF10A rereplic: DNA re-replication induction in MCF 10a cells. AID 624296. hit rate 2.9% among 350,000. MCF 10A DNA re-replication, Hoechst nuclear intensity, 48 h. Potency, µM (series often up to 46.1 µM), most hits filed as activators; also: nearly all actives have a fitted effect of over 50% in size
# KB-3-1 tox: kills parental KB-3-1 adenocarcinoma cells. KB-3-1 viability, CellTiter-Glo ATP luminescence, 72 h. Potency, µM (doses to about 46.1 µM), usual class: cytotoxic. hit rate 1.4% among 400,000. AID 1347075; also: nearly all actives have a fitted effect of over 60% in size
#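 72 h, 37 °C compound treatment of KB-3-1 parental cells; CellTiter-Glo added, 10 min, luminescence read. Data corrected against DMSO-only plates and normalized before curve fitting.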
# Giardia kill: Giardia lamblia killing; AID 540267; hit rate 0.15% among 340,000; Giardia lamblia trophozoite viability; activity change, % at 7.66 µM, hits read low; in the data active = activity change below about -80%; inconclusive = between about -30% and that limit;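 also: parasites exposed to compound for two days anaerobically before the ATP read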
#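 Giardia trophozoites, 100 cells per well, were exposed to compounds for 48 hrs at 37 deg C under anaerobic conditions; viability was then read as ATP content by bioluminescence after 15-30 min at room temperature.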
# Hits are given with their value; 0 = inactive; ? = inconclusive; - = no result shown. Unless noted, calls follow the shape of the dose curve; as a rule, active = well fitted curve in the direction sought with a large enough effect; inconclusive = small, poorly fitted or top-dose-only effect, or another doubt; inactive = no such curve, though single readings can be large; an effect the other way counts as inactive or inconclusive.
SMILES,KB-V1 MDR tox,SW480 rereplic,S-ASM inh,MCF10A rereplic,KB-3-1 tox,Giardia kill
Cc1cc(C)n2nc(C(=O)N/N=C/c3c4ccccc4cc4ccccc34)nc2n1,?,?,0,8.2µM,0,0
CCN(CC)S(=O)(=O)c1cccc(C(=O)Nc2ccc(Cl)cn2)c1,12µM,0,0,0,?,0
Cc1cc(/C=C/c2ccnc3ccccc23)ccc1N,23.1µM,-,-,-,?,-
CN=C(C)c1c(O)c2ccccc2oc1=O,0,0,0,?,0,0
COc1ccc(C2CC(O)(c3ccccc3)Oc3cc(OC)cc(OC)c32)cc1 (configuration not stated),0,0,0,21µM,?,0
Cc1c(C)n(Cc2ccccc2)c2ccc(C(=O)OCCCN(C)C)cc12,?,?,0,20.6µM,?,0
COc1cc2c(cc1OC)C(c1cc3cc4c(cc3[nH]c1=O)OCO4)N(C(=O)C(C)C)CC2 (configuration not stated),0,?,0,8.2µM,0,0
CCCC[C@H]1CCCO[C@@](C(=O)NCc2ccccn2)(C(F)(F)F)C1,-,-,-,-,-,0
COc1ccc(-c2cc(C(F)(F)F)c(C#N)c(SCC(=O)O)n2)cc1,0,0,0,0,?,0
O=C(CSc1nc2c([nH]c3ccccc32)c(=O)n1-c1ccc(F)cc1)NCC1CCCO1 (configuration not stated),0,-,-,-,0,-
CCN1CCc2c(sc(NC(=O)c3ccc(S(=O)(=O)N(C)c4ccccc4)cc3)c2C(=O)NC)C1,0,?,0,16µM,0,0
O=C(NC1CCCCCC1)C1c2ccccc2C(=O)N1Cc1cccnc1 (configuration not stated),12µM,0,0,0,0,0
CCOC(=O)COc1ccc(Br)cc1/C=C\c1[nH]c(=O)[nH]c(=O)c1[N+](=O)[O-],0,?,0,8.2µM,0,0
COc1ccccc1NC(=O)CN1C(=O)CCSc2ccccc21,?,-,-,-,0,-
COc1ccc(CNC(=O)c2cc3oc4ccccc4c3n2C)cc1OC,0,-,-,-,0,-
CN(C(=O)COC(=O)c1ccc(C(C)(C)C)cc1)C1CCS(=O)(=O)C1 (configuration not stated),0,0,0,0,0,0
CCOc1ccc2oc(C(=O)N(CC)CC(=O)Nc3c(F)cccc3F)c(C)c2c1,?,0,0,0,0,0
COc1ccccc1CNC(=O)c1ccc(-c2nc(CN3CCc4ccccc43)c(C)o2)cc1,10µM,-,-,-,?,-
COc1ccccc1C(CCNCc1ccccc1)c1ccc(OC(C)C)cc1 (configuration not stated),0,?,0,18µM,?,0
CCOc1ccccc1C1C(C(=O)Nc2ccccc2)=C(C)Nc2nc(SCC(=O)c3ccc(C)cc3)nn21 (configuration not stated),0,-,-,-,0,-
COC(CNC(=O)C1CCN(C(=O)c2cc3oc(C)cc3n2Cc2c(F)cccc2Cl)CC1)OC,8.2µM,0,0,0,?,0
C=CCn1c(-c2cccn(Cc3ccc(Cl)cc3)c2=O)n[nH]c1=S,?,0,0,0,0,0
Oc1cc2cc(-c3csc(-c4ccc(F)cc4)n3)ccc2[nH]1,0,-,-,-,0,-
Cc1ccc(-n2c(SCC(=O)NCc3ccccc3)nc3n[nH]c(C)c3c2=N)cc1Cl,0,-,-,-,0,-
N#C/C(=C/c1ccc(N2CCCCCC2)o1)c1ccc(Cl)cc1,0,13µM,0,2.91µM,0,0
SMILES,KB-V1 MDR tox,SW480 rereplic,S-ASM inh,MCF10A rereplic,KB-3-1 tox,Giardia kill
Cc1ccccc1NC(=O)Cc1nc(COC(=O)c2ccc(S(C)(=O)=O)c([N+](=O)[O-])c2)cs1,0,0,0,3.66µM,?,0
Cc1cccc(-c2nc(Nc3cccc(O)c3)c3ccccc3n2)c1,0,0,0,20.6µM,0,0
COC(=O)c1ccc(C(=O)OC)c(NC(=O)C2CC(=O)N(C3CCCC3)C2)c1 (configuration not stated),0,0,0,0,0,0
CC(Cc1ccccc1)N1C(=O)c2cccc([N+](=O)[O-])c2C1=O (configuration not stated),0,0,0,0,0,0
C[Se]CC[C@H](N)C(=O)O,-,0,-,0,-,-
O=C1CC(c2cccc(Cl)c2)c2cc3c(cc2N1)CCC3 (configuration not stated),8.2µM,0,0,0,0,0
O=C(COC(=O)/C=C/c1ccc([N+](=O)[O-])cc1)NC(c1ccccc1)c1ccccc1,0,0,0,23µM,0,0
Cc1cccc(-n2c(C)nc3cc(C(=O)NCCC4=CCCCC4)ccc32)c1,0,-,-,-,0,-
CCOC(=O)N1CCN(C(=O)c2ccc3c(=O)n(Cc4ccc(Cl)cc4)c(=S)[nH]c3c2)CC1,13µM,0,0,?,23µM,0
COCCNC(=S)N/N=C/c1c2ccccc2cc2ccccc12,0,18µM,0,15µM,0,0
CC1CN(c2ccccn2)C(C)CN1C(=S)Nc1ccccc1 (configuration not stated),23.1µM,0,0,0,0,0
O=C(CCl)Nc1ccccc1C(=O)c1ccccc1,0,15µM,0,7.3µM,0,0
COc1ccc(C2C(=O)N(C3CCCCC3)CC(=O)N2C2CCCC2)cc1 (configuration not stated),2.6µM,0,0,0,0,0
CC(CN(C)C)CN1c2ccccc2Sc2ccccc21 (configuration not stated),18.4µM,0,0,0,0,0
COc1cccc(CNC(=O)C2CCN(S(=O)(=O)c3ccccc3)CC2)c1,20.6µM,0,0,0,0,0
COc1ccc(-c2nc(-c3ccc(O)cc3O)cs2)cc1OC,?,?,0,21µM,0,0
NC(=O)COC(=O)c1ccccc1OCC(=O)Nc1ccc(Br)cc1,0,-,-,-,0,-
CCC1CCCCN1S(=O)(=O)c1ccc(C(=O)Nc2sc3c(c2C(=O)NC)CCC3)cc1 (configuration not stated),0,-,-,-,0,-
O=C(CN1CCCCCC1)Nc1ccc(Oc2ccccc2)cc1,0,?,0,?,0,0
CCOC(=O)c1c(C)[nH]c(C(=O)CSc2nnc(-c3ccncc3)n2CC)c1C,0,?,0,0,0,0
COc1cccc(C2C=C(c3ccc(C)cc3)Nc3c(C(=O)Nc4ccc(F)cc4)cnn32)c1OC (configuration not stated),?,-,-,-,0,-
Cn1c(=O)oc2cc(S(=O)(=O)N3CCCC(C(=O)N4CCN(c5cccc(Cl)c5)CC4)C3)ccc21 (configuration not stated),0,-,-,-,21µM,-
COC(=O)[C@@H]1N2C(=O)[C@@H](NC(=O)C(C)Oc3ccccc3)[C@H]2SC1(C)C (some centres not stated),0,-,-,-,0,-
COc1ccccc1N1CCN(C(=O)c2nc(SC)ncc2Cl)CC1,4.11µM,-,-,-,4.11µM,-
COC1(OC)C=CC(=O)C=C1NC(=O)c1ccccc1OC(C)=O,?,?,0,4.1µM,?,0
Cc1nn(C)c(C)c1CNC(=O)c1nn2c(c1Cl)NC(c1cccs1)CC2C(F)(F)F (configuration not stated),9.2µM,0,0,0,?,0
O=C(/C=C/c1ccccc1)N1CCN(Cc2cc(=O)n3nc(-c4ccccc4Cl)sc3n2)CC1,0,-,-,-,0,-
COc1ccc(-c2csc(NC(C)=O)n2)cc1OC,0,0,0,0,0,0

# Assay outcomes as filed in PubChem.
